High-throughput results as filed in PubChem BioAssay.
This is a sample that favours compounds with a hit; in the whole collection about 4.6% have one here.
TR SRC2 fluor cs: alters Texas Red total fluorescence, flagging assay interference; Potency, µM (doses to about 106 µM), inactives show top-dose fluorescence change, negative = quenching; TRb/SRC2 Texas Red total fluorescence interference; 280,000 tested, 0.29% active; active = well fitted curve in either direction with a large enough effect; inconclusive = small, poorly fitted or top-dose-only effect; note: potency is the fitted concentration of half-maximal effect
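Human TRb ligand-binding domain at 0.6 uM with 20 nM Texas Red SRC2 peptide in Tris buffer containing 1 uM T3 and 5% DMSO, incubated with compound 5 h at ambient temperature. Total fluorescence (555/632 nm) calculated as parallel + 2 × perpendicular.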
Tau FP inhib: blocks human tau fibril formation measured by polarization; 280,000 tested, 0.39% active; AID 1468; K18 P301L tau heparin fibrillization, Alexa594 FP, 6 h; Potency, µM (top dose mostly 57.7 µM), for inactives: at the top dose activity, negative = inhibition, most hits filed as inhibitors; note: potency is the fitted concentration of half-maximal effect; nearly all actives have a fitted effect of over 55% in size
Target sequence (P10636 561-689 P618L limits assumed): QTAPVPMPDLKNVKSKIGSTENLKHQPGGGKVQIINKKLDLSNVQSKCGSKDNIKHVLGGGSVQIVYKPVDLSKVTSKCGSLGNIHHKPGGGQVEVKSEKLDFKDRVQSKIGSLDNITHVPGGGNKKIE
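FP of Alexa 594-tau after heparin (20 uM) induction. Substrate: human K18 P301L, 15 uM unlabeled, 0.24 uM labeled. Buffer 100 mM sodium acetate pH 7. 6 hr, 37 C.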
Tau fibril ThT: tau fibrillization inhibition (ThT binding); P10636; recombinant tau K18 P301L, heparin-induced fibrillization, ThT fluorescence; Potency, µM (doses to about 57.4 µM), for the others: at the top dose activity, negative = inhibition, most hits filed as inhibitors; 270,000 tested, 2.1% active; note: potency is the fitted concentration of half-maximal effect; nearly all actives have a fitted effect of over 55% in size
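Heparin-induced (20 uM) aggregation of recombinant human K18 P301L tau, 15 uM unlabeled with 0.24 uM labeled, pH 7 acetate buffer, 6 hr at 37 C with compound. Fibrils quantified by 30 uM ThT fluorescence after 1 hr ambient incubation.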
PNC assembly inh: blocks assembly of the perinucleolar compartment; PC3M PTB-GFP, PNC prevalence imaging, 16 h; hits give low values; activity change (PNC), negative = inhibition, % at 10 µM; 140,000 tested, 3.1% active; AID 2417;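 active = readout at or below -70, meaning at least 70% loss of cells showing the perinucleolar compartment, a nuclear body marking cancer cells; inconclusive = readout between -30 and a set limit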;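 note: plate controls were DMSO wells for no effect and camptothecin positive control wells for full effect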
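Compounds are pinned in duplicate onto adhered PC3M cells stably expressing GFP-tagged PTB and incubated 16 h at 37 C. Cells are then fixed, nuclei stained with Hoechst, and PNC-positive cells counted.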
TRb-SRC2 inh: inhibitors of human thyroid hormone receptor beta-SRC2 interaction; Potency, µM (highest dose often 106 µM), for the others: at the highest dose activity change, negative = inhibition, usual class: inhibitors; AID 1469; TRbeta-SRC2 peptide binding, fluorescence polarization; receptor liganded with 1 µM T3; P10828; 280,000 tested, 0.065% active;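 note: potency is the fitted concentration of half-maximal effect; plate controls were bound peptide for no effect and peptide without receptor for full effect; nearly all actives have a fitted effect of over 50% in size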
Target sequence (P10828 whole entry, looked up): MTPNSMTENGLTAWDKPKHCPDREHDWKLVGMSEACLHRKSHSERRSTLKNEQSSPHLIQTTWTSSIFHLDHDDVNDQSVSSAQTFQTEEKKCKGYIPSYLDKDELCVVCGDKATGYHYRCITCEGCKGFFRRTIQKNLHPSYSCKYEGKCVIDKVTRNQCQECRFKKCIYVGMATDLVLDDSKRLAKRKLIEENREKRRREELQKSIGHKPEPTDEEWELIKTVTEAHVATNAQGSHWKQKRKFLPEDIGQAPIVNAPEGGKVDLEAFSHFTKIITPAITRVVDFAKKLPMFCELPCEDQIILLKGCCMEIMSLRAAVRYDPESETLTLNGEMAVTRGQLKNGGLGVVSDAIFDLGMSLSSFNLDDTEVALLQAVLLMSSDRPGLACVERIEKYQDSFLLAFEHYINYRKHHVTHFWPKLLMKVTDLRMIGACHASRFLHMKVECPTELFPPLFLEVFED
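Assay buffer: 20 mM Tris-HCl, 100 mM NaCl, 10% glycerol, 1 mM EDTA, 0.01% NP-40, 1 mM DTT, 1 uM T3, 5% DMSO; TRb LBD 0.6 uM, Texas Red SRC2 20 nM; FP after 5 hr.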
Tau fluor cs: counter-screen for tau fibril formation inhibitors. tau K18 P301L Alexa594 fluorescence, heparin fibrillization. Potency, µM (doses to about 57.7 µM), for inactives: at the top dose activity change, negative = decrease. 280,000 tested, 0.93% active; note: potency is the fitted concentration of half-maximal effect; nearly all actives have a fitted effect of over 55% in size
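Human tau K18 P301L (15 uM unlabeled, 0.24 uM Alexa 594-labeled) in 100 mM sodium acetate pH 7 with 20 uM heparin, 6 hr at 37 C. ThT 30 uM added, 1 hr ambient; Alexa 594 FP and total fluorescence read at 555/632 nm.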
Numbers without * were called inactive; [ ] = another dose, or the depositor's remark. Unless noted, calls come from the whole dose curve; as a rule, active = well fitted curve in the direction sought with a large enough effect; inconclusive = small, poorly fitted or top-dose-only effect, or another doubt; inactive = no such curve, though single readings can be large; an effect the other way counts as inactive or inconclusive. Unless noted, % is set by controls: 0 for no effect and ±100 for the full control effect.

How did COc1ccc(CN=C(Nc2ccccc2)SC2CC(=O)NC2=O)cc1 (stereo not given) do in these assays?
TR SRC2 fluor cs: 10%; Tau FP inhib: -4%[2.34 µM]; Tau fibril ThT: 10µM*; TRb-SRC2 inh: 3%; Tau fluor cs: -63%

What do the screens show for `O=C(CSc1nc2ccccc2c(=O)n1-c1ccc(F)cc1F)Nc1ccc(N2CCOCC2)cc1`?
TR SRC2 fluor cs: -2%; Tau FP inhib: 20%; Tau fibril ThT: inconclusive; PNC assembly inh: 9; TRb-SRC2 inh: 3%; Tau fluor cs: inconclusive

What do the screens show for `O=C1c2ccccc2C(=O)N1Nc1ccccc1`?
TR SRC2 fluor cs: -2%; Tau FP inhib: -9%; Tau fibril ThT: 3%; PNC assembly inh: -106*; TRb-SRC2 inh: 5%; Tau fluor cs: -2%

How did CCOC(=O)Cc1csc(NC(=O)c2cccnc2)n1 do in these assays?
TR SRC2 fluor cs: -6%; Tau FP inhib: -8%; Tau fibril ThT: -8%; PNC assembly inh: inconclusive; TRb-SRC2 inh: -13%; Tau fluor cs: -1%

Results for Cc1cccc(OCCc2nnc(N)s2)c1C ?
TR SRC2 fluor cs: -1%; Tau FP inhib: 0%; Tau fibril ThT: -1%; PNC assembly inh: -4; TRb-SRC2 inh: -12%; Tau fluor cs: 2%

What do the screens show for `CO[C@]1(NC(=O)Cc2cccs2)C(=O)N2C(C(=O)O)=C(COC(N)=O)CS[C@H]21`?
TR SRC2 fluor cs: 2%[53 µM]; TRb-SRC2 inh: 2%[53 µM]

What do the screens show for `COc1ccc2c(c1OC)C(=O)N1N=C(c3ccc(-c4ccccc4)cc3)CC21` (stereo not given)?
TR SRC2 fluor cs: -1%; Tau FP inhib: -2%; Tau fibril ThT: inconclusive; TRb-SRC2 inh: 9%; Tau fluor cs: -2%

How did CCOC(=O)c1[nH]c2cc(OC)c(OC)cc2c1NC(=O)CN(C)C1CCCCC1 do in these assays?
TR SRC2 fluor cs: -7%; Tau FP inhib: inconclusive; Tau fibril ThT: -10%; PNC assembly inh: 35; TRb-SRC2 inh: -3%; Tau fluor cs: -20%

How did COc1ccc(Nc2ccccc2N)cc1 do in these assays?
TR SRC2 fluor cs: inconclusive; Tau FP inhib: inconclusive; Tau fibril ThT: inconclusive; TRb-SRC2 inh: 1%; Tau fluor cs: -23%

Results for Nn1cnnc1N/N=C/c1cc(Br)cc(Br)c1O ?
TR SRC2 fluor cs: 1%; Tau FP inhib: -10%; Tau fibril ThT: 14µM*; PNC assembly inh: 11; TRb-SRC2 inh: -7%; Tau fluor cs: inconclusive

How did COc1ccccc1NC(=O)CN1C(=O)CCS(=O)(=O)c2ccccc21 do in these assays?
TR SRC2 fluor cs: -8%; Tau FP inhib: -2%; Tau fibril ThT: -11%; PNC assembly inh: inconclusive; TRb-SRC2 inh: 0%; Tau fluor cs: -2%

What do the screens show for `Cc1nc(Nc2ccc(Cl)c(Cl)c2)sc1C(=O)Nc1ccccc1`?
TR SRC2 fluor cs: -1%[53 µM]; Tau FP inhib: 5%; Tau fibril ThT: inconclusive; PNC assembly inh: 38; TRb-SRC2 inh: -4%[53 µM]; Tau fluor cs: 11µM*[quencher]

How did COc1ccc(/C=C2/C(=O)N=C(N)N2C)cc1OC do in these assays?
TR SRC2 fluor cs: -4%; Tau FP inhib: 8%; Tau fibril ThT: inconclusive; PNC assembly inh: 17; TRb-SRC2 inh: 12%; Tau fluor cs: -10%

What do the screens show for `O=C(Nc1ccc(Cl)c(Cl)c1)Nc1nnc(CC2=CCCCC2)s1`?
TR SRC2 fluor cs: -1%; Tau FP inhib: 8.9µM*; Tau fibril ThT: 11%; PNC assembly inh: inconclusive; TRb-SRC2 inh: 2%; Tau fluor cs: inconclusive

How did CCCCCCCCCCOC(=O)c1csc2nnsc12 do in these assays?
TR SRC2 fluor cs: -2%; Tau FP inhib: 2%; Tau fibril ThT: -8%; PNC assembly inh: -100*; TRb-SRC2 inh: 6%; Tau fluor cs: -5%

Results for COc1ccc(-c2nsc(NC(=O)C(C)Oc3ccc(Cl)c(C)c3)n2)cc1 (stereo not given) ?
TR SRC2 fluor cs: -1%; Tau FP inhib: inconclusive; Tau fibril ThT: 6%; TRb-SRC2 inh: 8%; Tau fluor cs: inconclusive

What do the screens show for `O=C1C(Cl)=C(NC2CCc3ccccc32)C(=O)c2ncccc21` (stereo not given)?
TR SRC2 fluor cs: -13%; Tau FP inhib: inconclusive; Tau fibril ThT: 13µM*; TRb-SRC2 inh: inconclusive; Tau fluor cs: inconclusive

How did COc1ccc(-c2noc(Cn3c(=O)c4ccccc4n(CC(=O)Nc4cccc(C(F)(F)F)c4)c3=O)n2)cc1 do in these assays?
TR SRC2 fluor cs: 0%; Tau FP inhib: 11µM*; Tau fibril ThT: inconclusive; TRb-SRC2 inh: -10%; Tau fluor cs: -9%

How did O=C(NCC1CCCCC1)c1nnc(C(=O)NCC2CCCCC2)c2c1[nH]c1ccccc12 do in these assays?
TR SRC2 fluor cs: -1%; Tau FP inhib: -5%; Tau fibril ThT: -1%; TRb-SRC2 inh: -2%; Tau fluor cs: -8%

How did CCC1CN(C(=O)N2CCC(C(=O)NCc3ccc(C)o3)CC2)c2ccccc2O1 (stereo not given) do in these assays?
TR SRC2 fluor cs: -5%; Tau FP inhib: -5%; Tau fibril ThT: 12%; TRb-SRC2 inh: -6%; Tau fluor cs: -23%

Results for On1c2c(c3c4nonc4ccc31)CCCC2 ?
TR SRC2 fluor cs: 4%; Tau FP inhib: inconclusive; Tau fibril ThT: 7.9µM*; PNC assembly inh: inconclusive; TRb-SRC2 inh: 2%; Tau fluor cs: inconclusive

Results for CC1CCc2c(sc3nc(-c4cc5ccccc5oc4=O)nc(Cl)c23)C1 (stereo not given) ?
TR SRC2 fluor cs: 32µM*[quencher]; Tau FP inhib: 8%; Tau fibril ThT: inconclusive; TRb-SRC2 inh: -29%[53 µM]; Tau fluor cs: -14%

How did COc1ccc2c(c1)OC/C(=C/c1ccc(O)c(O)c1)C2=O do in these assays?
TR SRC2 fluor cs: -1%; Tau FP inhib: 4%; Tau fibril ThT: inconclusive; TRb-SRC2 inh: 2%; Tau fluor cs: -21%

What do the screens show for `COc1cc(/C=C/C(=O)O)cc(S(=O)(=O)NCc2ccc3c(c2)OCO3)c1OC`?
TR SRC2 fluor cs: 0%[53 µM]; Tau FP inhib: 2%; Tau fibril ThT: -13%; TRb-SRC2 inh: -4%[53 µM]; Tau fluor cs: -10%

How did Cc1ccc(-c2nc3ccccc3s2)cc1NC(=O)c1cc(-n2cnnc2)ccc1Cl do in these assays?
TR SRC2 fluor cs: -2%; Tau FP inhib: -5%; Tau fibril ThT: -11%; PNC assembly inh: 11; TRb-SRC2 inh: -11%; Tau fluor cs: -11%
